Data on 4 compounds can be found in PubChem BioAssay (EPA / NIEHS).

SMILES strings stand for the structures. Records with an inconclusive call do not appear. Activity calls are given as the source filed them. How the source made its calls: active means hit-call score of the fitted dose curve at least 0.9, where 1 is the maximum; inconclusive means response in the unintended direction; inactive means score below 0.9.

The target of assay [1] is rat Glutamate Metabotropic Receptor 5 (MGluR5), Grm5 (gene 24418) (UniProt P31424). Kind of assay: NVS_GPCR_rmMGluR5: NovaScreen (NVS) G Protein-Coupled Receptor Assay for rat Glutamate Metabotropic Receptor 5 (MGluR5) (AID 2283307). How it is done: NVS_GPCR_rmMGluR5 is a biochemical, single-readout assay that uses extracted gene-proteins from Rat whole brain in a tissue-based cell-free assay. Measurements were taken 1.5 hours after chemical dosing in a 48-well plate.NVS_GPCR_rmMGluR5 is one of one assay component(s) measured or calculated from the NVS_GPCR_rmMGluR5 assay. It is designed to make measurements of radioligand binding, a form of binding reporter, as detected with scintillation counting signals by Filter-based radiodetection technology.Data from the assay component NVS_GPCR_rmMGluR5 was analyzed into 1 assay endpoint. This assay endpoint, NVS_GPCR_rmMGluR5, was analyzed in the positive analysis fitting direction relative to DMSO as the negative control and baseline of activity. Using a type of binding reporter, loss-of-signal activity can be used to understand changes in the binding as they relate to the gene Grm5. Furthermore, this assay endpoint can be referred to as a primary readout, because the performed assay has only produced 1 assay endpoint. To generalize the intended target to other relatable targets, this assay endpoint is annotated to the gpcr intended target family, where the subfamily is metabotropic glutamate receptor. […]

Assay [2] has as its system NCBI gene 24521. Kind of assay: NVS_IC_rKATPCh: NovaScreen (NVS) Ion Channel Assay for rat Potassium Channel, ATP-Sensitive (KATPCh) (AID 2283319). The procedure, abridged: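 Primary duplicate screen at 25 uM, then singleton concentration series to 50 uM maximum, in a rat cortex membrane radioligand displacement assay. Binding measured by filtration and scintillation 2 h post-dose; DMSO baseline.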

In assay [3] the target is bovine Gamma-Aminobutyric Acid Type A Receptor BDZ, alpha 5 site (GABARa5), GABRA5 (gene 523515) (UniProt Q08E50). Kind of assay: NVS_LGIC_bGABARa5: NovaScreen (NVS) Ligand-Gated Ion Channel Assay for bovine Gamma-Aminobutyric Acid Type A Receptor BDZ, alpha 5 site (GABARa5) (AID 2283323). The procedure, abridged:
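Tested first in duplicate at a single 25 uM, with hits re-run in concentration series to a 50 uM maximum. Bovine hippocampal membranes; specific radioligand displacement measured by filter scintillation counting 1 hr post-dose.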

rat Glutamate Metabotropic Receptor 5 (MGluR5), Grm5 (gene 24418), sequence (P31424 whole entry, looked up): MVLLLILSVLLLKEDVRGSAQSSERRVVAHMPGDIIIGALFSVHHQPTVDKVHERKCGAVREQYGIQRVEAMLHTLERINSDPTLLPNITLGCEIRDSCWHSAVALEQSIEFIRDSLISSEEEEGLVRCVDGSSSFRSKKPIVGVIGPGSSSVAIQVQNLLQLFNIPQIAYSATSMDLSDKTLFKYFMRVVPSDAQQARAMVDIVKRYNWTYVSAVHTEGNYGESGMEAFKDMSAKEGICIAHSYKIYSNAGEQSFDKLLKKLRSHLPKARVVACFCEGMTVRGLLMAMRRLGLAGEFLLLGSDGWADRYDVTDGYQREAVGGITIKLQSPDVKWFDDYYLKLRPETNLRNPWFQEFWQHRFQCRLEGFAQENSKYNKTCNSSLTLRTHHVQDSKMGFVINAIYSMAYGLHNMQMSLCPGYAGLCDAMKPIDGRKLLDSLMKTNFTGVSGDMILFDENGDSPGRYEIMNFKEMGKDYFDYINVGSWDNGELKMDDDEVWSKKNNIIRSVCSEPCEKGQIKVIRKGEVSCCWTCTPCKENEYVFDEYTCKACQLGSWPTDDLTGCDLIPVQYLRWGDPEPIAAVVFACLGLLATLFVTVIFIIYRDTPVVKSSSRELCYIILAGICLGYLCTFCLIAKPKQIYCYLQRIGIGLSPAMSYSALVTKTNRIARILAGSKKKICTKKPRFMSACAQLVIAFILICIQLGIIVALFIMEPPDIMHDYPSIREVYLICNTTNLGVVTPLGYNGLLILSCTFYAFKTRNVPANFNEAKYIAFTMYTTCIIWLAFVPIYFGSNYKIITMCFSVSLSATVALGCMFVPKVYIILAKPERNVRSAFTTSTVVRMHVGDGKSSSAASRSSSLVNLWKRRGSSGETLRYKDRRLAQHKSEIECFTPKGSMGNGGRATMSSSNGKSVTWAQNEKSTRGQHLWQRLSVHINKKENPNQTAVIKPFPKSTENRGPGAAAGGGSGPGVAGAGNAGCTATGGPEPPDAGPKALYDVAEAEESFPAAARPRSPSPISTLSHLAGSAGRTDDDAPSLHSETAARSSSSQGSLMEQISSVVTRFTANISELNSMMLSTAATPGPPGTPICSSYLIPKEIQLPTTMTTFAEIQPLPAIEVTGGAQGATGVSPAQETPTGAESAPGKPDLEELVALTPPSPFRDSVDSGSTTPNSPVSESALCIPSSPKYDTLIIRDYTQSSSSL
bovine Gamma-Aminobutyric Acid Type A Receptor BDZ, alpha 5 site (GABARa5), GABRA5 (gene 523515), sequence (Q08E50 whole entry, looked up): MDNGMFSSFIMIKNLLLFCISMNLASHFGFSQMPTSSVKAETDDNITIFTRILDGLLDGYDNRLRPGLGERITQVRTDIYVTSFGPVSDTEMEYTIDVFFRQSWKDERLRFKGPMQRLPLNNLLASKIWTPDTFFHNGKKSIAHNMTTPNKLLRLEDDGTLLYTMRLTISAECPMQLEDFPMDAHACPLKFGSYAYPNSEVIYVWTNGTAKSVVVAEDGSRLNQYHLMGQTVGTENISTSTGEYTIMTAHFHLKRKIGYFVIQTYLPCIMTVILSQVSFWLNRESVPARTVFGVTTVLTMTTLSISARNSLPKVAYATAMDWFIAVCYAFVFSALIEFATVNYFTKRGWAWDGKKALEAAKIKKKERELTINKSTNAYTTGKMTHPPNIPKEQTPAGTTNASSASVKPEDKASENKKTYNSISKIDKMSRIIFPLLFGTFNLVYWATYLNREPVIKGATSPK

As to `O=CCCCC=O`, the compound was classed as inactive in assay [1].
On the same count and under the same terms, in the case of `Cc1occc1C(=O)Nc1ccc(C(=O)N2CCC(F)(F)/C(=C\C(=O)N3CCC(N4CCCCC4)CC3)c3ccccc32)cc1` it was “inactive”.
For `CN(C)C(=O)C1(N2CCCCC2)CCN(CC[C@@]2(c3ccc(Cl)c(Cl)c3)CN(C(=O)c3ccccc3)CCO2)CC1`, in assay [2], the compound was called inactive.
On to `CC(C)(O)c1ccc(CNC(=O)c2cccnc2Oc2ccc3nonc3c2)cc1`, for which the compound was called inactive in assay [3].
